Only some compounds are listed: those with a hit (about 12% of all), similar ones and a draw of the others.
Sfp inh – inhibitors of Bacillus subtilis Sfp phosphopantetheinyl transferase; Potency, µM, inactives show largest response in the series, negative = inhibition, most hits filed as inhibitors; Q9F4F7; Biochemical Sfp PPTase activity, qHTS; actives 3.5% (n = 310,000);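 also: the enzyme is Sfp with the accession as filed and its product quenches rhodamine fluorescence; 0% = enzyme reaction without inhibitor and -100% = no enzyme wells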
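Buffer: 50 mM Hepes-Na pH 7.6, 10 mM MgCl2, 0.01% Nonidet P-40, 0.01% BSA. Enzyme 15 nM, pre-exposed to compound 15 min; substrates then added and fluorescence change tracked over 30 min.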
JMJD2A Tudor – inhibitors of human JMJD2A Tudor domain | O75164 | AlphaScreen JMJD2A-Tudor / H3K4me3 peptide binding | Potency, µM (doses to about 114 µM), for inactives: at the highest dose activity change, negative = inhibition, usual class: inhibitors | actives 4.4% (n = 390,000) | AID 504339; also: % is scaled to controls: 0 for no effect and ±100 for the full control effect; nearly all actives have a fitted effect of over 50% in size
BAZ2B inh – inhibitors of human BAZ2B bromodomain | actives 4.4% (n = 360,000) | AID 504333 | Potency, µM (top dose mostly 114 µM), without a hit: top-dose activity change, negative = inhibition, actives largely listed as inhibitors | AlphaScreen BAZ2B-H3K14Ac peptide displacement | Q9UIF8; also: % is scaled to controls: 0 for no effect and ±100 for the full control effect; nearly all actives have a fitted effect of over 60% in size
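In this displacement format the biotinylated H3(5-23) peptide acetylated at Lys14 serves as ligand at 50 nM, with BAZ2B at 50 nM in PBS pH 7.4 containing 0.01% Tween-20. Donor and acceptor beads are 10 ug/mL final.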
G9a inh – inhibitors of human histone lysine methyltransferase G9a; Q96KQ7; G9a H3K9 monomethylation, AlphaScreen, 2 h; Potency, µM (highest dose often 102 µM), without a hit: top-dose activity, negative = inhibition, most hits filed as inhibitors; actives 8.8% (n = 350,000); also: % is scaled to controls: 0 for no effect and ±100 for the full control effect; nearly all actives have a fitted effect of over 75% in size
Target sequence (Q96KQ7 913-1193 limits assumed): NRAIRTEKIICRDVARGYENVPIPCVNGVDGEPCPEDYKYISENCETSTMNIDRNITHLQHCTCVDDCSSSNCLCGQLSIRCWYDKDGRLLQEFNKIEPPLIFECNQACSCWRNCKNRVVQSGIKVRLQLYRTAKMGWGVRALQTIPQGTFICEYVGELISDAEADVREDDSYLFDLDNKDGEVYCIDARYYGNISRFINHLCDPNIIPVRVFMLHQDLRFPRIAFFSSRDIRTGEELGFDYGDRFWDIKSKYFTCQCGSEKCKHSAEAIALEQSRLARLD
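Chemiluminescent proximity detection of H3K9 monomethylation, read after 10 min bead incubation in the dark. Reaction: 20 nM G9a, 500 nM biotin-H3K9 peptide, 20 uM SAM cofactor, 2 h, room temperature, following 15 min enzyme-compound preincubation.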
HP1b chromo inh – blocks HP1-beta chromodomain binding to methylated histone tails; AlphaScreen HP1-beta / biotin-H3K9me3 peptide binding; actives 0.56% (n = 390,000); AID 540317; Potency, µM (top dose mostly 114 µM), for inactives: at the highest dose activity change, negative = inhibition, hits mostly inhibitors; also: nearly all actives have a fitted effect of over 70% in size
Target sequence (P83916 whole entry, looked up): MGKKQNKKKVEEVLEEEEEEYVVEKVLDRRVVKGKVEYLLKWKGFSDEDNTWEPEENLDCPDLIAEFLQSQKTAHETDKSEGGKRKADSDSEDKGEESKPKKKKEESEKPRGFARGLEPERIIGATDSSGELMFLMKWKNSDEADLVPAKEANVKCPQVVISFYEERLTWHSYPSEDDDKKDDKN
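HP1-beta protein (50 nM final) preincubated 30 min at room temperature with biotinylated H3(1-18)K9me3 peptide (50 nM) in PBS pH 7.4, 0.01% Tween-20, then compound added for 30 min. AlphaScreen streptavidin donor/nickel chelate acceptor beads (10 ug/mL final), 30 min dark, luminescence read.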
* = called active by the depositor; ? = inconclusive; / = no result shown; [ ] = dose if it differs, or a comment. Calls follow the shape of the dose curve; as a rule, active = well fitted curve in the direction sought with a large enough effect; inconclusive = small, poorly fitted or top-dose-only effect, or another doubt; inactive = no such curve, though single readings can be large; an effect the other way counts as inactive or inconclusive. Potency is read from the fitted curve at half-maximal effect.

SMILES	Sfp inh	JMJD2A Tudor	BAZ2B inh	G9a inh	HP1b chromo inh
O=C(COc1ccc(-c2nnco2)cc1)Nc1ccc(F)c(Cl)c1	/	-17.9%	/	/	-9.8%
CCOC(=O)c1ccc(Nc2nc3ccc(C(=O)c4ccccc4)cc3n3c(C)nnc23)cc1	/	-14.4%	13.3%	5.4%[59 µM]	23.7%
Cc1cccc(C)c1OCCCCN1CCNCC1	-23.2%	6.31µM*	?	25.1µM*	-8.8%
COc1cccc(OC)c1OCCOc1ccccc1OC(C)C	10.8%	51.2%	8.0%	28.3%	58.0%
Cc1cc(C)n2cc(CSc3nc4ccccc4[nH]3)nc2n1	9.6%	-4.2%	-8.5%	20µM*	35.2%
CCOc1ccccc1C=NN1CCCCCC1	/	44.7µM*	/	/	?
CN1CCc2c(n(CC(O)CNCc3ccccc3)c3ccccc23)C1=O (centres undefined)	-13.7%	-9.7%	-25.9%	50.1µM*	34.5%
CCc1ccc(-n2c(=O)c3cccnc3n2CC(=O)NCc2ccc(F)cc2)cc1	/	11.4%	3.4%	2.1%[59 µM]	44.0%
CCc1cccc(C)c1NS(=O)(=O)Cc1ccccc1	11.0%	-7.5%	-2.7%	79.4µM*	15.2%
c1ccc(CCNCCCOc2cccc3ccccc23)cc1	-19.7%	39.8µM*	-34.9%	-5.4%[12.7 µM]	-31.5%
COc1cc(C(=S)N2CCN(c3cccc(Cl)c3)CC2)ccc1O	10µM*	63.1µM*	44.7µM*	-4.9%[0.501 µM]	7.08µM*
O=c1c(C=NCCCn2ccnc2)c(-c2ccccc2)[nH]n1-c1nc2ccccc2s1	13.0%	?	?	-6.3%[12.7 µM]	-3.6%
CCOC(=O)CCn1c(CC(=O)OCC)nc2ccccc21	-3.7%	-24.4%	?	50.1µM*	45.2%
CN(C(=S)Nc1ccc(SC(F)F)cc1)c1ccc(O)cc1	31.6µM*	?	?	1.41µM*	70.8µM*
Cc1ccc2nc(SCC(=O)Nc3ccc(F)cc3F)[nH]c2c1	13.2%	-18.8%	2.2%	?	38.1%
O=C(CCCCCn1c(=O)[nH]c2ccccc2c1=O)NCc1ccccc1	/	-25.3%	1.1%	11.4%[59 µM]	5.4%
O=c1[nH]c(=S)c2[nH]cnc2[nH]1	/	-10.8%[57.1 µM]	/	/	3.9%[57 µM]
O=C(N=Nc1c(O)[nH]c2ccccc12)c1cccs1	-27.5%	-12.5%	-23.5%	79.4µM*	31.5%
COc1cc(C(=O)N/N=C/c2ccc(OC(=O)c3ccccc3)c(OC)c2)ccc1O	-6.5%	-10.4%	-18.8%	/	3.6%
COc1cccc(C2=Nn3c(nnc3-c3ccccc3OC)SC2)c1	?	79.4µM*	/	/	/
O=C(COC(=O)c1ccccc1NCCO)NCc1cccs1	/	?	-0.9%	44.7µM*	-15.6%
Cc1cc(C)nc(CCNC(=O)CC2C(=O)NCCN2Cc2ccc(F)cc2Cl)n1 (centres undefined)	-6.9%	-7.3%	-5.2%	44.7µM*	16.2%
Cc1onc(-c2ccccc2)c1C(=O)O/N=C(\N)c1ccc([N+](=O)[O-])o1	19.7%	-31.6%	-38.5%	44.7µM*	14.9%
O=C1NC(=S)S/C1=C\c1cc2ccccc2nc1N1CCCCC1	4.5%	44.7µM*	-32.7%	-27.7%	-17.3%
CN1CCN(C(c2ccc(Cl)cc2)c2cc(Cl)c3cccnc3c2O)CC1 (centres undefined)	79.4µM*	39.8µM*	31.6µM*	2.51µM*	?
SMILES	Sfp inh	JMJD2A Tudor	BAZ2B inh	G9a inh	HP1b chromo inh
O=C(O)c1nc(NCc2ccccc2)ncc1Cl	-10.3%	-9.7%	-14.2%	3.5%[2.33 µM]	24.3%
O=C(O)COc1ccc(Cl)cc1C1CCCCC1	/	-13.0%	/	/	25.5%
COc1cc(OC)c(C2C=C(c3ccc(C)cc3)Nc3c(C(=O)Nc4ccccc4)cnn32)cc1OC (centres undefined)	/	?	-30.6%	?	6.5%
CC1Cc2ccccc2N1Cc1nc2scc(-c3cccs3)c2c(=O)[nH]1 (centres undefined)	6.9%	-15.2%	-32.5%	44.7µM*	22.2%
O=S(=O)(c1ccccc1)c1nc(-c2cccc(Cl)c2)oc1N1CCOCC1	1.1%	-35.5%	?	39.8µM*	-0.3%
Cc1ccc(NC(=O)CS(=O)CC(=O)NCCCN(C)c2ccccc2)cc1 (centres undefined)	-18.1%	-10.1%	9.0%	39.8µM*	9.9%
CCCN(CCO)Cc1ccc(F)c(Br)c1	-20.4%	14.1µM*	79.4µM*	15.8µM*	?
O=C(CC(=O)c1ccccc1)CC(O)(C=Cc1ccccc1)c1ccccc1 (centres undefined)	/	27.6%	/	/	53.3%[57 µM]
CC(=O)N1CCc2c(sc(NC(=O)CN3C(=O)CCC3=O)c2C(N)=O)C1	-7.4%	-22.8%	10.2%	?	-11.1%
O=C(O)CNS(=O)(=O)c1ccc2c(c1)CCCC2	14.0%	-15.1%	-17.8%	-32.4%	22.0%
CCn1c(C)cc(O)c(C(=O)Nc2cccc(Cl)c2)c1=O	19.7%	-3.6%	3.7%	22.0%	40.8%
Cn1ncc(Cl)c1C(=O)Nc1cccc(Cl)c1	20µM*	89.1µM*	12.6%	2.82µM*	-19.7%
COc1ccc(S(=O)(=O)N/N=C(/C)c2ccc(Cl)cc2)cc1	15.9%	-14.9%	5.7%	-25.6%	13.6%
Cn1c(=O)c(-c2cccc(Cl)c2)c(O)c2ccccc21	/	4.3%	/	/	37.4%
CCn1c(C)nc2cc(C(=O)NNC(=S)Nc3ccccc3Cl)ccc21	12.6%	-15.7%	-2.2%	?	9.9%
COc1ccccc1NC(=O)CC(NCc1ccccc1)C(=O)O (centres undefined)	2.0%	11.2µM*	?	?	-8.6%
CCC(C(=O)Oc1c(C(C)C)cccc1C(C)C)c1ccccc1 (centres undefined)	/	54.9%	86.4%	7.8%[0.501 µM]	133.1%
Cc1ccc(-c2nn(-c3ccc(F)cc3)cc2C(=O)N(C)CC(=O)Nc2ccc(N3CCOCC3)cc2)cc1	/	-6.5%	-5.2%	39.8µM*	10.3%
COC(=O)c1ccc(N(CC(=O)NC2CCCC2)C(=O)c2ccc(C)s2)cc1	4.8%	-13.8%	-18.0%	-17.9%	40.4%
CCOC(=O)Nc1sc(C)c(C)c1C(N)=O	-13.1%	0.7%	10.8%	39.8µM*	31.9%
COc1ccc(-n2nc(C(=O)N3CCN(c4cccc(C)c4C)CC3)c3c4ccccc4n(C)c3c2=O)cc1	/	-8.3%	/	6.4%[59 µM]	43.2%
Cc1ccccc1N1CCN(C2CCCN(C(=O)CCC(F)(F)F)C2)CC1 (centres undefined)	11.8%	5.9%	9.8%	16.8%[0.501 µM]	38.0%
